Results taken from PubChem BioAssay (NCATS).
“And” between values parts separate entries of the source, which are not always exact repeats. Identical values can stand only once. Results filed as inconclusive are left out. The source made the active and inactive calls. Unless noted, no rule for the calls is given here.

Key:
[1] = qHTS profiling of the MIPE4 collection as inhibitors of Plasmodium falciparum (3D7) proliferation (AID 743344);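 also: scaled between DMSO vehicle wells and 0.29 µM artemisinin as full inhibition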; conditions: P. falciparum 3D7 in erythrocytes, SYBR Green DNA fluorescence, 72 h; at 28.5 µM unless noted
In short: (§1)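 Parasite DNA was quantified by SYBR Green I fluorescence (ex 485, em 535 nm) after overnight lysis in saponin/Triton buffer at room temperature. Cultures at 0.3% parasitemia and 2.5% hematocrit were first exposed to compound for 72 h at 37 C; signals were normalised to artemisinin (0.29 uM) and vehicle wells.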

[2] = qHTS profiling of the MIPE4 collection as inhibitors of Plasmodium falciparum (DD2) proliferation (AID 743345); conditions: P. falciparum Dd2 in erythrocytes, SYBR Green DNA, 72 h; at 28.5 µM unless noted
In short: as §1

[3] = qHTS profiling of the MIPE4 collection as inhibitors of Plasmodium falciparum (DD2) proliferation (Rep 2) (AID 743346); conditions: P. falciparum Dd2 in erythrocytes, SYBR Green DNA, 72 h; at 28.5 µM unless noted
In short: as §1

[4] = qHTS profiling of the MIPE4 collection as inhibitors of Plasmodium falciparum (HB3) proliferation (AID 743347);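 also: plate controls were DMSO vehicle wells for no effect and artemisinin wells for full effect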; conditions: P. falciparum HB3 in erythrocytes, SYBR Green DNA, 72 h; at 28.5 µM unless noted
In short: as §1

[5] = High-throughput drug toxicity screening in the BPDCN cell line Gen2.2 (AID 1224824); conditions: Gen2.2 BPDCN cells; at 45.8 µM (top of the series) unless noted;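 also: cells exposed to compounds for 48 h before reading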
In short: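 Gen2.2, 500 cells/well, phenol red-free RPMI/10% FBS/Pen-Strep; 48 h cpd, 37 °C/5% CO2; CTG lum, 15 min RT. Norm: DMSO = 100%, bortezomib 9.2 uM final = 0%.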

[6] = High-throughput drug toxicity screening in the BPDCN cell line Cal-1 (AID 1224825); conditions: Cal-1 BPDCN cell viability, qHTS; at 45.8 µM (top of the series) unless noted
In short: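 CellTiter-Glo luminescence after 48 h compound exposure; percent activity scaled with DMSO as 100% and bortezomib (9.2 uM final) as 0%. Cal-1 cells seeded at 500/well in RPMI, 10% FBS, no phenol red.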

[7] = qHTS assay for measurement of the activity of small molecule inhibitors on Zika virus induced Caspase-3 activity in human iPSC derived neural progenitor cells (hNPCs) (AID 1224857; active = well fitted inhibition curve with a large enough effect; also: % of control where 0% means no effect; nearly all actives have a fitted effect of over 65% in size)
In short: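 In medium with heparin 2 ug/ml and cyclopamine 2 uM, hNPCs (350 cells/well) received compound for one hour and then Zika virus at 2 FFU/cell; caspase activity was measured by Caspase-Glo 3/7 luminescence 6 h post-infection.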

| SMILES | parasite growth, % of DMSO control [1] | parasite growth remaining, % of DMSO control (lower = more inhibition) [2] | parasite growth, % of control (lower = inhibition) [3] | growth, % of control [4] | cell viability, % of control (lower = more cytotoxic) [5] | viability (% of control) [6] | Potency [7] |
| --- | --- | --- | --- | --- | --- | --- | --- |
| CC(C)c1noc(N2CCC(COc3ccc(-c4ccc(S(C)(=O)=O)cc4)nc3)CC2)n1 | 22.7% | 23.2% | 49.7% | 20.9% | 87.9% | 68.8% | inactive |
| CC1COC2(CCN(c3nc(=O)c4cc(C(F)(F)F)cc([N+](=O)[O-])c4s3)CC2)O1 (centres undefined) | 20.5% | 70% | 33.5% | 29.9% | 104% | 110% | inactive |
| Cc1cc(C(=O)N2CCN(c3cccc(Cl)c3)CC2)n(-c2ccccc2)n1 | 97.2% | 107% | 98.6% | 108% | 88.4% | 18.2% | inactive |
| Nc1ccn([C@@H]2CS[C@H](CO)O2)c(=O)n1 | 404% [at 57.5 µM] | 100% [at 57.5 µM] | 146% [at 57.5 µM] | 263% [at 57.5 µM] | 218% [at 92.2 µM] | 11% [at 92.2 µM] | inactive |
| CNC(=O)c1c(F)cccc1Nc1nc(Nc2cc3c(cc2OC)CCN3C(=O)CN(C)C)nc2[nH]ccc12 | 3.51% | 6.69% | 6.76% | 2.27% | 5.55% | 2.8% | inactive |
| Nc1nc(NCCNc2ncc(-n3ccnc3)c(-c3ccc(Cl)cc3Cl)n2)ccc1[N+](=O)[O-] | 16.9% | 80% | 44.4% | 4.45% | 9.17% | 4.88% | inactive |
| NC1(Cc2ccc(Cl)cc2)CCN(c2ncnc3[nH]ccc23)CC1 | 19.2% | 31.6% | 23.9% | 5.59% | 12.2% | 22.9% | inactive |
| Nc1ccc(S(=O)(=O)Nc2ncccn2)cc1 | 92.1% | 105% | 69.1% | 63.8% | 115% | 103% | inactive |
| COc1c(N2C[C@@H]3CCCN[C@H]3C2)c(F)cc2c(=O)c(C(=O)O)cn(C3CC3)c12 | 53.9% and 70.8% | 76.4% | 31.4% and 104% | – | 73.3% | 71.9% | inactive |
| COc1cccc2c(NCc3ccccc3)nc(-n3c(N)nc4ccccc43)nc12 | 5.92% | 5.67% | 11.4% | 3.05% | 3.5% | 2.1% | inactive |
